Out of some 52,000 compounds screened, about 4,300 (8.3%) were called active. The full list was thinned out, with actives kept by preference. Values without a mark were called inactive. Rule as the data show it: active = survival mostly below about 52% (no sharp cut-off); inactive = mostly above about 56%.

This experiment has as its system DeltatarO mutant. The experiment can be described thus: S. aureus survival, RN4220 and DeltatarO strains – OD600, teichoic acid synthesis inhibitors, primary screen (AID 463173). Particulars: S. aureus RN4220 wild type/DeltatarO growth, OD600, 18 h, stronger effect = lower value, screened at 18.75 µg/mL (by protocol).
Take `COc1ccccc1Cn1c(C2CC(=O)N(c3ccccc3OC)C2)nc2ccccc21` (stereo not given): the survival was 49%. For `O=C(Nc1sc2c(c1C(=O)N1CCCCC1)CCCC2)c1ccccc1Cl` the value was 69%; for `O=C1NC(c2ccccc2)/C(=C(\O)c2ccccc2)C1=O` (stereo not given), 70%; for `Nc1nc(N)c(S(=O)(=O)c2ccccc2)c(Nc2ccc(Br)cc2)n1`, 44% (active). As for `Cc1ccc2c(=O)cc(C(=O)Nc3ccc(S(=O)(=O)N(C)c4ccccc4)cc3)oc2c1C`, the survival is 50% (active). Regarding `CCc1ccc(C(=O)c2cn(CC(=O)Nc3cccc(OC)c3)c3cc4c(cc3c2=O)OCO4)cc1`, the survival is 72%. As to `COc1cccc(/C=N/NC(=O)CSCc2ccccc2)c1O`, the survival is 69%.

`CC1=NN(c2ccc(N)cc2)C(=O)C1`: the survival was 107%. In the case of `CC(=O)Nc1ccc(S(=O)(=O)NC2(C(F)(F)F)C(=O)Nc3c2c(=O)[nH]c(=O)n3-c2cccc(Cl)c2)cc1` (stereo not given), the survival is 84%. Regarding `O=C(O)c1nnc(Cl)c2ccccc12`, the survival is 91%.

Take `C=CCc1c(C)nc2nc(SCC(=O)Nc3cccc(Cl)c3)nn2c1C`: the survival is 102%. As for `Cc1ccc(OCC(=O)NCC(=O)OCc2cc(=O)n3nc(C)sc3n2)cc1`, the survival was 90%. With `O=C(NCc1cccc(Cl)c1)c1ccc(NC(=O)N2CCSc3ccccc32)cc1`, the survival was 57%. For `COc1ccccc1C(=O)Nc1nnc(S(=O)(=O)N(C)c2ccc(Cl)cc2)s1`, the survival is 95%. `CCc1ccc(NC(=O)C2CCN(S(=O)(=O)c3cccc(-c4noc(C)n4)c3)CC2)cc1`: the survival is 77%. In the case of `CC(=O)Nc1ccc(I)cc1C(=O)O`, the survival is 95%. With `Cc1ccccc1CSCc1ccc(C(=O)NCCc2ccccc2)o1`, the survival is 83%.

On to `CCOC(=O)c1c(NC(=O)c2nc(SC(C)C)ncc2Cl)sc2c1CCCC2`, for which the survival is 56% (active). `COc1ccc(-c2nsc(NC(=O)c3ccccc3Br)n2)cc1`: the survival is 34% (active). For `Cc1ccc(N2CC(NC(=O)CCc3ccccc3)CC2=O)cc1` (stereo not given), the survival is 20% (active). `COC(=O)c1sccc1S(=O)(=O)N(CC(=O)Nc1cc(C)cc(C)c1)c1ccc(Cl)cc1`: the survival was 88%.

Consider `CC(=O)Nc1ccc(C)cc1-c1nc2ccccc2n(CC(=O)c2ccc(Cl)cc2)c1=O`, for which the survival is 82%. To `O=S(=O)(c1ccccc1)c1nnn2c1nc(N1CCN(c3ccccc3)CC1)c1cc(Cl)ccc12` belongs 91%. To `Cc1ccc(C)c(N2CCN(C(=O)c3ccc(NC(=O)c4nsc5ccccc45)cc3)CC2)c1` belongs 67%; to `COc1cc(CNC(=O)c2ccc3c(c2)N(C)C(=O)C2CCCCN32)cc(OC)c1OC` (stereo not given), 69%. Consider `O=C(O)CCCn1c(=O)oc2ccccc21`, for which the survival is 96%.

Turning to `COc1ccccc1N1CCN(C(=O)Cn2cnc3onc(-c4ccc(F)cc4)c3c2=O)CC1`, the survival was 84%. With `COc1cccc(-c2cn3c(n2)sc2cc(C(=O)NCCc4ccccc4)ccc23)c1`, the survival is 38% (active).

With `CC(C)OCCCNC(=O)c1ccc(-n2c(-c3ccccc3)cc3c2CCCC3)cc1`, the survival is 75%. In the case of `CSc1cccc(NC(=O)N2CCN(S(=O)(=O)c3ccc4c(ccn4C)c3)CC2)c1`, the survival is 58%. On to `CCOc1ccc(CCNC(=O)c2c(C)oc3ncn(CC(C)C)c(=O)c23)cc1`, for which the survival was 72%. As to `Cc1cc2ccccc2n1-c1ccc(C(=O)N2CCC(C(=O)NCc3ccc(Cl)cc3)CC2)s1`, the survival is 67%. With `Cc1cc(C(=O)O)c(CN2CCCC2)o1`, the survival was 74% (active). On to `Cc1cc2oc(C(=O)Nc3sc4c(c3C(=O)NCC3CCCO3)CCCC4)cc(=O)c2cc1C` (stereo not given), for which the survival was 47% (active). Regarding `COc1ccc(-c2onc(C)c2C)cc1S(=O)(=O)NCC1CCN(Cc2cc(C)ccc2C)CC1`, the survival was 100%.
